From PubChem BioAssay (Tox21)
Inconclusive results are not listed. Calls of active or inactive are those of the source. Unless noted, calls come from the whole dose curve; as a rule, active = well fitted curve in the direction sought with a large enough effect in the repeat runs; inconclusive = weak or mixed curves; inactive = no such curve, though single readings can be large; an effect the other way counts as inactive or inconclusive.

Key:
[1] = qHTS assay for small molecule agonists of the p53 signaling pathway (AID 651631; calls by dose curve; note: nearly all actives have a fitted effect of over 15% in size)
How it was run: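 HCT-116 p53RE-bla reporter line, 16 h compound treatment at 37 °C, then fluorescence after 2 h with B/G FRET substrate.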

[2] = qHTS assay for small molecules that induce genotoxicity in human embryonic kidney cells expressing luciferase-tagged ATAD5 (AID 651632); note: nearly all actives have a fitted effect of over 15% in size
How it was run: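 ATAD5-luc HEK293T, 2,000 cells/well; cpd or DMSO pin-transferred; 16 hr, 37C/5% CO2; Amplite 30 min RT; luminescence.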

[3] = qHTS assay for small molecule agonists of the p53 signaling pathway - cell viability (AID 651633; calls by dose curve;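 note: p53RE-bla HCT reporter cells with a stable beta-lactamase p53 reporter; series mostly up to about 83 µM; nearly all actives have a fitted effect of over 30% in size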)
How it was run: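 p53RE-bla cells were treated with compound for 16 hours at 37 C. Cytotoxicity was then measured as CellTiter-Glo luminescence after 30 min at room temperature.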

[4] = qHTS assay for small molecules that induce genotoxicity in human embryonic kidney cells expressing luciferase-tagged ATAD5 - cell viability (AID 651634; calls by dose curve; note: nearly all actives have a fitted effect of over 25% in size)
How it was run: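 Fluorescence from CellTiter-Fluor, reporting protease activity within live cells, served as the viability read-out. HEK293T cells carrying luciferase-tagged ATAD5 had been treated with compound for 15.5 hr at 37C.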

[5] = qHTS assay for small molecule disruptors of the mitochondrial membrane potential - cell viability (AID 720634; calls by dose curve;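 note: human HepG2 liver cancer cells; series mostly up to about 83 µM; nearly all actives have a fitted effect of over 20% in size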)
How it was run: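 Cells: HepG2, 2,000/well, attached overnight. Compound 1 hr, 37 C/5% CO2. +m-MPI dye, +CellTiter-Glo 30 min RT. Readout: luminescence (ATP).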

[6] = qHTS assay to test for compound auto fluorescence at 590 nm (red) in HepG2 cells (AID 720674)
How it was run: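 Fluorescence at 590 nm emission following 540 nm excitation was recorded from HepG2 wells one hour after compound transfer, with DMSO-only wells as vehicle and Rose Bengal sodium equivalency as the scale.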

[7] = qHTS assay to test for compound auto fluorescence at 535 nm (green) in HepG2 cells (AID 720675)
[8] = qHTS assay to test for compound auto fluorescence at 460 nm (blue) in HEK293 cells (AID 720678)
How it was run: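 Blue read-out at excitation 405 nm and emission 460 nm follows overnight compound exposure of HEK293 cells at 37C in 5% CO2. Activity is given as auto fluorescence equivalency to triamterene.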

[9] = qHTS assay to test for compound auto fluorescence at 590 nm (red) in HEK293 cells (AID 720679)
How it was run: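 Red channel, Ex/Em 540/590nm; signal expressed as equivalency to Rose Bengal sodium. HEK293, 2,000 cells/well, 10% dialyzed FBS; 23 nL compound pinned after 4-5 hr attachment; overnight 37C/5% CO2 before reading.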

[10] = qHTS assay to test for compound auto fluorescence at 460 nm (blue) in HEK293 cell free culture (AID 720681)
How it was run: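 Compounds were added to cell-free DMEM with 10% FBS and fluorescence read directly. The blue channel used 405 nm excitation and 460 nm emission, with triamterene as the reference fluorophore.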

[11] = qHTS assay to test for compound auto fluorescence at 535 nm (green) in HEK293 cell free culture (AID 720682)
How it was run: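 Steps: dispense DMEM/10% FBS into empty wells; pin in compound or DMSO; measure fluorescence at 485/535 nm. Values are fluorescein equivalents.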

[12] = qHTS assay to test for compound auto fluorescence at 590 nm (red) in HEK293 cell free culture (AID 720683)
How it was run: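 Cell-free wells of DMEM with 10% FBS received compound, and intrinsic fluorescence was read at excitation/emission 540/590 nm. Values expressed as equivalence to Rose Bengal sodium.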

[13] = qHTS assay to test for compound auto fluorescence at 590 nm (red) in HepG2 cell free culture (AID 720684)
How it was run: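 Compounds are added to culture medium (MEM, 10% FBS) lacking cells, then fluorescence is read at excitation 540 nm, emission 590 nm, with Rose Bengal sodium as the equivalency standard.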

[14] = qHTS assay to test for compound auto fluorescence at 460 nm (blue) in HepG2 cell free culture (AID 720685)
How it was run: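 Compound (23 nL) or DMSO pinned into cell-free MEM with 10% FBS; blue fluorescence read at 405/460 nm excitation/emission, expressed as auto-fluorescence equivalency to triamterene.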

[15] = qHTS assay to test for compound auto fluorescence at 535 nm (green) in HepG2 cell free culture (AID 720686)
[16] = qHTS assay to test for compound auto fluorescence at 460 nm (blue) in HepG2 cells (AID 720687)
How it was run: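 HepG2 cells in MEM with 10% FBS, attached overnight at 37 C, were exposed to compound or DMSO for 1 hr at 37 C, 5% CO2. Blue fluorescence was read at 405/460 nm, with triamterene as reference fluorophore.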

[17] = target: Glucocorticoid receptor (Homo sapiens) (UniProt P04150); assay: qHTS assay to identify small molecule agonists of the glucocorticoid receptor (GR) signaling pathway (AID 720691; active = well fitted activation curve with a large enough effect in the signal ratio in the repeat runs, not every such curve was filed as active; the % refers to the signal ratio)
How it was run: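 Fluorescence intensity from LiveBLAzer B/G FRET substrate (2 h, room temperature) reports beta-lactamase expression driven by the glucocorticoid response element in GR-bla HeLa cells after 18 h compound exposure at 37 C.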

[18] = target: Glucocorticoid receptor (Homo sapiens) (UniProt P04150); assay: qHTS assay to identify small molecule antagonists of the glucocorticoid receptor (GR) signaling pathway (AID 720692; active = well fitted inhibition curve with a large enough effect in the signal ratio in the repeat runs, not every such curve was filed as active; the % refers to the signal ratio)
How it was run: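 HeLa GR-bla cells; cmpd + dex 5 nM final, 18 h 37 C; LiveBLAzer B/G FRET substrate 2 h RT; fluorescence intensity read. Antagonist mode, qHTS.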

[19] = qHTS assay to test for compound auto fluorescence at 535 nm (green) in HEK293 cells (AID 720680)
[20] = qHTS assay for small molecule disruptors of the mitochondrial membrane potential (AID 720635)
How it was run: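 HepG2 cells exposed to compound 1 hr at 37C, then Mito-MPS dye 30 min. Ratio read of aggregate (540/590 nm) versus monomer (490/535 nm) fluorescence.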

Measured: Potency

Glucocorticoid receptor (Homo sapiens), sequence (P04150 whole entry, looked up): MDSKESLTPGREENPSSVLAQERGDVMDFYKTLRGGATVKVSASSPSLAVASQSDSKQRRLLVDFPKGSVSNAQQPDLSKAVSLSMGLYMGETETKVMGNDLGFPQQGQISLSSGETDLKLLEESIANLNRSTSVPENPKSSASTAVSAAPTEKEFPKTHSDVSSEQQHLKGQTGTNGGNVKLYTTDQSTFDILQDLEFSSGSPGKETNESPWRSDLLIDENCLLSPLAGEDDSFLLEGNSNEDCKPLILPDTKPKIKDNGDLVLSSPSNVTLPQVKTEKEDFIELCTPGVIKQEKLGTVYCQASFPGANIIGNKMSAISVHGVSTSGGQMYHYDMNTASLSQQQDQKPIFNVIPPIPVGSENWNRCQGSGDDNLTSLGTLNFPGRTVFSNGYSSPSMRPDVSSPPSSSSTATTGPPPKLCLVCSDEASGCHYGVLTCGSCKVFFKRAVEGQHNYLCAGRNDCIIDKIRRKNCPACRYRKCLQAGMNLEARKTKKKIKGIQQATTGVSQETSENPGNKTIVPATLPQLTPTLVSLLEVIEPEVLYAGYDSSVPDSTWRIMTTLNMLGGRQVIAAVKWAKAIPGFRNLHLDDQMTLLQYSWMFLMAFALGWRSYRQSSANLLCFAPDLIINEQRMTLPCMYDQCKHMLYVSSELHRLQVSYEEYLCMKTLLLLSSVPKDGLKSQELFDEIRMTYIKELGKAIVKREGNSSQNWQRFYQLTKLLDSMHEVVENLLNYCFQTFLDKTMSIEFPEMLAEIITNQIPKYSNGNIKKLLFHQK

CCOC(=O)[C@H](CCc1ccccc1)N[C@H]1CS[C@H](c2cccs2)CN(CC(=O)O)C1=O
inactive: [1] | [2] | [3] | [4] | [5] | [6] | [7] | [8] | [9] | [10] | [11] | [12] | [13] | [14] | [15] | [16] | [17] | [18]

Nc1cc(S(=O)(=O)O)ccc1O
inactive: [1] | [2] | [3] | [4] | [6] | [7] | [8] | [9] | [19] | [10] | [11] | [12] | [13] | [14] | [15] | [16] | [17] | [18]

CCN(CC)CC
inactive: [1] | [2] | [3] | [4] | [6] | [7] | [8] | [9] | [19] | [10] | [11] | [12] | [13] | [14] | [15] | [16] | [17] | [18]

CCCC(C)C(O)CC (stereo not drawn)
inactive: [1] | [2] | [3] | [4] | [5] | [7] | [8] | [9] | [19] | [10] | [11] | [12] | [13] | [14] | [15] | [16] | [17] | [18]

C[C@]12C=CC(=O)C=C1[C@@H](F)C[C@@H]1[C@@H]2[C@@H](O)C[C@@]2(C)[C@H]1CC[C@]2(O)C(=O)CO
inactive: [1] | [2] | [3] | [4] | [5] | [7] | [8] | [9] | [19] | [10] | [11] | [12] | [13] | [14] | [15] | [16]

CCc1ccc(CC)cc1
inactive: [1] | [2] | [3] | [4] | [6] | [7] | [8] | [9] | [19] | [10] | [11] | [12] | [13] | [14] | [16] | [17] | [18]

O=CN1CCCCC1
inactive: [1] | [2] | [3] | [4] | [20] | [6] | [7] | [8] | [9] | [19] | [10] | [11] | [12] | [13] | [14] | [15] | [16]

NCC1CCC(C(=O)Oc2ccc(CCC(=O)O)cc2)CC1 (stereo not drawn)
inactive: [1] | [2] | [3] | [4] | [20] | [6] | [7] | [8] | [9] | [11] | [12] | [13] | [14] | [15] | [16]

Clc1cc(Cl)c(Cl)c(Cl)c1Cl
inactive: [1] | [2] | [3] | [4] | [5] | [6] | [7] | [8] | [9] | [10] | [11] | [12] | [13] | [14] | [16] | [17] | [18]

CC(=O)Nc1ccc(S(=O)(=O)Nc2cc(C)on2)cc1
inactive: [1] | [2] | [3] | [4] | [20] | [7] | [8] | [9] | [10] | [11] | [12] | [13] | [14] | [15] | [17] | [18]

CN(C)CCc1c[nH]c2ccc(C[C@H]3COC(=O)N3)cc12
inactive: [1] | [2] | [3] | [4] | [5] | [6] | [7] | [8] | [9] | [10] | [11] | [12] | [13] | [14] | [15] | [16] | [17] | [18]

CCCCCCCCCCCC(C)=O
inactive: [1] | [2] | [3] | [4] | [20] | [6] | [7] | [8] | [9] | [19] | [10] | [11] | [12] | [13] | [14] | [15] | [16] | [17] | [18]

Cc1ccc2cccnc2c1
inactive: [1] | [2] | [3] | [4] | [5] | [6] | [7] | [8] | [9] | [10] | [11] | [12] | [13] | [14] | [16] | [17] | [18]

C=CC(C)(CCC=C(C)C)OC(=O)C(C)C (stereo not drawn)
inactive: [1] | [2] | [3] | [4] | [5] | [6] | [7] | [8] | [9] | [10] | [11] | [12] | [13] | [14] | [15] | [16] | [17] | [18]

COc1cc(C(=O)NC2CCCNC2)cc(OC)c1OC (stereo not drawn)
inactive: [1] | [2] | [3] | [4] | [5] | [6] | [7] | [8] | [9] | [10] | [11] | [12] | [13] | [14] | [15] | [16] | [17] | [18]

COc1cc2nc(N3CCN(C(=O)C4CCCO4)CC3)nc(N)c2cc1OC (stereo not drawn)
inactive: [1] | [2] | [3] | [4] | [6] | [7] | [8] | [9] | [19] | [10] | [11] | [12] | [13] | [14] | [15] | [16] | [17] | [18]
